Legend:
Assay in all cases: PBM binding z-score (relative to random genomic background probes); higher = stronger binding; sequences stand for … in GC…GCGATTGACAGCGTAGAATGAAGG
[1] = tested on: FXR:RXRa (NR concentration 270 nM, RXRa partner concentration 90 nM)
Procedure, shortened: (§1)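 Ligand-free nuclear receptor dimers were applied to custom Agilent 4×180K protein-binding microarrays whose double-stranded probes carried direct-repeat seeds, single-nucleotide variants, half-site ablations and random human genomic background sequences in 34-nt variable regions. Incubation lasted 1 h. Binding z-scores were computed against the random background probes from regression-normalized fluorescence.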

[2] = tested on: LXRa:RXRa (NR concentration 270 nM, RXRa partner concentration 90 nM)
Procedure, shortened: as §1

[3] = tested on: LXRa homodimer (NR concentration 270 nM)
Procedure, shortened: as §1

[4] = tested on: LXRb:RXRa (NR concentration 270 nM, RXRa partner concentration 90 nM)
Procedure, shortened: as §1

[5] = tested on: LXRb homodimer (NR concentration 270 nM)
Procedure, shortened: as §1

[6] = tested on: PPARa:RXRa (NR concentration 270 nM, RXRa partner concentration 90 nM)
Procedure, shortened: as §1

[7] = tested on: PPARg:RXRa (NR concentration 180 nM, RXRa partner concentration 90 nM)
Procedure, shortened: as §1

[8] = tested on: PPARg:RXRa 270nM:90nM, anti-RXR (NR concentration 270 nM, RXRa partner concentration 90 nM)
Procedure, shortened: as §1

[9] = tested on: PPARg:RXRa 30nM:10nM, anti-RXR (NR concentration 30 nM, RXRa partner concentration 10 nM)
Procedure, shortened: as §1

[10] = tested on: PPARg:RXRa 90nM:30nM, anti-RXR (NR concentration 90 nM, RXRa partner concentration 30 nM)
Procedure, shortened: as §1

[11] = tested on: PPARg:RXRa DBDmut IVT, anti-RXR (DBD mutation: RXRa K156A/R161A, NR concentration 270 nM, RXRa partner concentration 90 nM)
Procedure, shortened: as §1

[12] = tested on: PPARg:RXRa IVT, anti-PPARg (NR concentration 270 nM, RXRa partner concentration 90 nM)
Procedure, shortened: as §1

[13] = tested on: PPARg DBDmut:RXRa IVT, anti-PPARg (DBD mutation: PPARg1 K132A/R137A, NR concentration 270 nM, RXRa partner concentration 90 nM)
Procedure, shortened: as §1

[14] = tested on: PPARg DBDmut IVT, anti-PPARg (DBD mutation: PPARg1 K132A/R137A, NR concentration 270 nM)
Procedure, shortened: as §1

[15] = tested on: PPARg homodimer (NR concentration 180 nM)
Procedure, shortened: as §1

[16] = tested on: PXR:RXRa (NR concentration 270 nM, RXRa partner concentration 90 nM)
Procedure, shortened: as §1

[17] = tested on: PXR homodimer (NR concentration 270 nM)
Procedure, shortened: as §1

[18] = tested on: RARa:RXR (NR concentration 270 nM, RXRa partner concentration 90 nM)
Procedure, shortened: as §1

[19] = tested on: RARa homodimer (NR concentration 270 nM)
Procedure, shortened: as §1

[20] = tested on: RARb:RXRa (NR concentration 270 nM, RXRa partner concentration 90 nM)
Procedure, shortened: as §1

| Sequence | PBM binding z-score [1] | PBM binding z-score [2] | PBM binding z-score [3] | PBM binding z-score [4] | PBM binding z-score [5] | PBM binding z-score [6] | PBM binding z-score [7] | PBM binding z-score [8] | PBM binding z-score [9] | PBM binding z-score [10] | PBM binding z-score [11] | PBM binding z-score [12] | PBM binding z-score [13] | PBM binding z-score [14] | PBM binding z-score [15] | PBM binding z-score [16] | PBM binding z-score [17] | PBM binding z-score [18] | PBM binding z-score [19] | PBM binding z-score [20] |
| --- | --- | --- | --- | --- | --- | --- | --- | --- | --- | --- | --- | --- | --- | --- | --- | --- | --- | --- | --- | --- |
| CGAACTAGGTTATCCAGGACAGTGAATACATTGA | 0.556 | 0.403 | 0.239 | 0.204 | -0.168 | 2.31 | 2.82 | 2.24 | 0.585 | 1.4 | 6.42 | 5.96 | 0.89 | 0.666 | 0.877 | 0.173 | 0.527 | 0.654 | 0.298 | 0.828 |
| CCTAGCAGGCCAGGGTCACTCAGGCATTTCGCTT | 1.73 | 1.43 | -0.738 | 1.49 | -0.994 | 2.75 | 0.469 | 1.25 | -0.561 | 0.308 | -0.00567 | 0.705 | -1.33 | -1.04 | 0.362 | 2.21 | -0.351 | 2.78 | -0.431 | 2.47 |
| TCTTATAGGTAAACAGGTGAAAGTCCGTAAGTTA | 1.1 | 1.01 | 0.0286 | 0.875 | 0.307 | 2.34 | 2.7 | 3.52 | 4.06 | 3.86 | 4.87 | 4.49 | 1.36 | 1.34 | 1.19 | 0.753 | 0.655 | 0.981 | 0.803 | 0.791 |
| CCGAGTAGGTTATGGAGCATTCAGGCAACGGTGA | 0.0328 | 0.259 | 0.125 | 0.219 | -0.185 | 1.01 | 1.36 | 2.08 | 0.32 | 1.46 | 3.11 | 2.34 | -1.14 | -0.703 | 0.952 | -0.208 | 0.0693 | 0.144 | 0.512 | 0.499 |
| TGAATGAGGTTAAAGATCAGGGAGCGTGGCGTCG | 2.85 | 2.34 | -0.379 | 1.14 | 0.0684 | 4.39 | 5.63 | 5.88 | 5.47 | 6.49 | 2.38 | 3.63 | 0.471 | -0.164 | 0.404 | 1.83 | -0.192 | 2.89 | -0.32 | 1.78 |
| GGAACGAGGGCAAGTTGATAGCTGAGTTTGATGG | 0.775 | 0.137 | -0.459 | 0.185 | -0.455 | 1.59 | 0.992 | 1.03 | 0.138 | 0.467 | 3.45 | 2.67 | 0.246 | -0.342 | 0.0769 | 0.535 | 0.363 | 0.267 | -0.269 | 2.57 |
| GCTGCTAGGACAGGTTGGTCAGCTAACGGGTACG | -0.662 | -0.909 | -0.343 | -0.926 | -0.654 | -0.661 | 0.0442 | -0.697 | -1.16 | -0.722 | -0.0688 | -0.79 | -1.21 | -0.812 | -0.869 | -0.739 | -0.561 | -0.833 | -0.447 | 0.0113 |
| GGAATGAGGGCAAGTTGATAGCAGAGTTTGATGG | 1.28 | 0.752 | -0.149 | 0.54 | 0.0849 | 2.08 | 1.6 | 1.56 | 0.431 | 0.993 | 4.98 | 3.82 | 1.16 | -0.0155 | 1.37 | 1.05 | 1.87 | 0.695 | 0.0185 | 2.64 |
| CCAACTAGGTCATCCAGGACAGTGAATACATTGA | 3.96 | 2.83 | 1.3 | 2.48 | 0.7 | 4.41 | 6.66 | 5.59 | 2.96 | 4.83 | 7.67 | 7.53 | 1.61 | 1.62 | 2.3 | 1.94 | 1.63 | 2.35 | 1.24 | 3.89 |
| CCGACTGGGGCATACGGTTACCATAAGCCAGCCC | -0.196 | -0.252 | -0.334 | -0.388 | -1.21 | 0.556 | 1.47 | 1.77 | 0.00419 | 1.13 | 2.5 | 2.15 | -0.604 | -1.2 | 0.276 | -0.401 | -0.646 | -0.126 | -0.0238 | 0.496 |
| GGAACGAGGGCAAGTTGAGAGCAGAGTTTGATGG | 1 | 0.529 | -0.352 | 0.383 | -0.627 | 1.72 | 0.945 | 1.34 | 0.0684 | 0.629 | 3.69 | 2.7 | 0.19 | -0.541 | 0.391 | 0.927 | 0.275 | 0.482 | -0.172 | 2.74 |
| AGTCAAAGTTCATCTAGGTAACGTGAGATATGCT | 6.5 | 5.85 | 4.89 | 3.81 | 1.73 | 4.76 | 6.65 | 6.18 | 3.58 | 5.42 | 1.17 | 3.86 | 1.73 | 0.803 | 2.99 | 5.36 | 7.67 | 3.82 | 1.48 | 4.96 |
| CCGAGTAGGTTATGGGGCTTTCAGGCAACGGTGA | 0.104 | 0.374 | -0.409 | 0.503 | -0.205 | 1.34 | 1.69 | 2.5 | 0.331 | 1.54 | 3.12 | 2.84 | -0.365 | -0.667 | 0.638 | -0.191 | -0.0344 | -0.019 | 0.153 | 0.525 |
| CCTACCGGGCCACGAAAGGTCATTGATTCAGTGA | 3.59 | 5.17 | 5.04 | 4.36 | 0.399 | 4.26 | 1.96 | 2.98 | 0.636 | 1.92 | 0.938 | 2.28 | -0.376 | -1.2 | 2.6 | 5.44 | 2.13 | 5.36 | 0.144 | 4.07 |
| CCGACTGGCGCAAGGTTACCATAACGCACAGCCA | 0.175 | 0.561 | -0.255 | 0.645 | -0.776 | 0.766 | 0.701 | -0.0732 | -0.409 | -0.61 | 0.00884 | -0.432 | -1.08 | -0.725 | 0.0939 | 0.262 | -0.271 | 0.604 | -0.0192 | 0.871 |
